The values that follow come from PubChem BioAssay (NCI).

This is part of a sample that, as a whole, favours compounds with a hit. Of some 83,000 tested, about 20% had one in any assay.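 How to read the values: 0–100, growth inhibition (40 = 60% inhibited); 0, no net growth; -100 to 0, cell death (-40 = 40% of starting cells died; -100 = all dead).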 A number with no mark means an inactive call. The source made the active and inactive calls. How the source made its calls: active means growth percent below 10; inactive means the rest.

Some test systems named below: NCI-H23 lung; NCI-H226 lung; NCI-H322M lung; HOP-62 NSCLC; NCI-H460 lung; NCI-H522 lung; A549/ATCC NSCLC; 786-0 renal; COLO 205 colon; DU-145 prostate; K-562 leukemia; MALME-3M melanoma; RXF 393 renal; SF-268 CNS; SF-295 CNS; SF-539 CNS; UACC-257 melanoma; M14 melanoma; HCT-15 colon; MDA-MB-231 breast.
Common to all, as to assay: NCI-60 one-dose screen, 48 h (100 = growth as untreated, 0 = no growth, -100 = all killed)
Holding throughout (details): 10 µM unless noted

For the compound `CCC(C)(C)C(=O)O[C@H]1C[C@@H](C)C=C2C=C[C@H](C)[C@H](CC[C@@H]3C[C@@H](O)CC(=O)O3)[C@H]21`, the growth was 48.7% with NCI-H23 lung; 64% in the assay on NCI-H226 lung; 51% with NCI-H322M lung; 80.7% with HOP-62 NSCLC; 24.3% in the assay with NCI-H460 lung; 8.21% (active) in the assay on NCI-H522 lung. The growth with A549/ATCC NSCLC is 67.5%; with 786-0 renal, 51.5%; with COLO 205 colon, 68.3%; in the assay with DU-145 prostate, 95.3%; with K-562 leukemia, 63.3%; in the assay with MALME-3M melanoma, 94.1%. Further, the growth with RXF 393 renal is 36.1%; in the assay with SF-268 CNS, 33.2%; in the assay with SF-295 CNS, 11.7%; in the assay on SF-539 CNS it was 90.7%; in the assay with UACC-257 melanoma it was 86.7%; in the assay on M14 melanoma, 59.3%. Also, the growth in the assay on HCT-15 colon is 54.7%.
Consider `CC(=O)NC1(C(=O)O)CCCC1`, for which the growth is 133% in the assay on NCI-H23 lung; 113% with NCI-H226 lung; 130% in the assay on NCI-H322M lung; 117% with HOP-62 NSCLC; 109% with NCI-H460 lung; 103% in the assay on NCI-H522 lung. Further, the growth is 126% with A549/ATCC NSCLC; 110% with 786-0 renal; 125% in the assay with COLO 205 colon; 126% with DU-145 prostate; 96.6% with K-562 leukemia; 135% in the assay on MALME-3M melanoma. The growth in the assay with MDA-MB-231 breast was 119%; with SF-268 CNS, 111%; with SF-295 CNS, 110%; in the assay on SF-539 CNS it was 104%; in the assay on UACC-257 melanoma, 100%; in the assay with M14 melanoma, 110%. In addition, the growth in the assay on HCT-15 colon is 112%.
`CN1CCN(CC(=O)Nc2nc3c(s2)Nc2cc(Cl)c(Cl)cc2NC3=O)CC1`: the growth in the assay on NCI-H23 lung is 106%; in the assay with NCI-H226 lung, 96.1%; in the assay on NCI-H322M lung, 94.1%; in the assay on HOP-62 NSCLC it was 98.3%; in the assay on NCI-H460 lung, 104%; with NCI-H522 lung, 77%. Besides, the growth is 95.9% with A549/ATCC NSCLC; 99.2% in the assay on 786-0 renal; 107% with COLO 205 colon; 117% with DU-145 prostate; 81.3% in the assay on K-562 leukemia; 107% with MALME-3M melanoma. The growth is 123% in the assay with MDA-MB-231 breast; 111% in the assay on SF-268 CNS; 108% with SF-295 CNS; 107% with SF-539 CNS; 87.9% in the assay with UACC-257 melanoma; 105% with M14 melanoma. Besides, the growth in the assay on HCT-15 colon was 104%.
`CC1=CSC2=NCCN12`: the growth is 104% with NCI-H23 lung; 112% in the assay on NCI-H226 lung; 118% with NCI-H322M lung; 108% in the assay with HOP-62 NSCLC; 109% in the assay with NCI-H460 lung; 100% in the assay on NCI-H522 lung. Further, the growth with A549/ATCC NSCLC is 105%; in the assay on 786-0 renal it was 104%; with COLO 205 colon, 107%; in the assay on DU-145 prostate it was 108%; in the assay on K-562 leukemia it was 101%; in the assay with MDA-MB-231 breast, 122%. Besides, the growth in the assay on RXF 393 renal is 121%; with SF-268 CNS, 102%; with SF-295 CNS, 132%; with SF-539 CNS it was 95.8%; with UACC-257 melanoma, 116%; in the assay on M14 melanoma, 108%. Also, the growth with HCT-15 colon is 109%.
As to `O=C(/C=C/c1ccccc1Cl)c1ccc(O)cc1`, the growth is 93.7% in the assay on NCI-H23 lung; 95.2% in the assay on NCI-H226 lung; 89.5% in the assay with NCI-H322M lung; 117% with HOP-62 NSCLC; 93.8% with NCI-H460 lung; 58.2% in the assay on NCI-H522 lung. For the same compound, the growth in the assay with A549/ATCC NSCLC is 41.8%; with 786-0 renal it was 85%; in the assay on COLO 205 colon, 90%; with DU-145 prostate it was -7.3% (active); in the assay with K-562 leukemia, 32.8%; with MALME-3M melanoma, 93.1%. For the same compound, the growth with MDA-MB-231 breast is 89%; with SF-268 CNS, 53.7%; with SF-295 CNS, 47.4%; in the assay on SF-539 CNS it was 94.1%; with UACC-257 melanoma it was 116%; in the assay with M14 melanoma, 76.8%. In the assay on HCT-15 colon, the growth is 37.5%.
`Oc1ccccc1C=Nc1ccccc1N=Cc1ccccc1O.[Cu+2]`: the growth with NCI-H23 lung was 33.1%; in the assay on NCI-H226 lung, 71.1%; in the assay on NCI-H322M lung, 51.1%; with HOP-62 NSCLC it was 66%; with NCI-H460 lung, 84.1%; in the assay with NCI-H522 lung, 14.9%. Also, the growth with A549/ATCC NSCLC was 66%; in the assay on 786-0 renal, 90.9%; in the assay with COLO 205 colon, 83.7%; in the assay with DU-145 prostate, 68.5%; in the assay on K-562 leukemia, 36.7%; in the assay with MDA-MB-231 breast it was 63.5%. Besides, the growth in the assay with RXF 393 renal is 104%; with SF-268 CNS, 75.2%; in the assay on SF-295 CNS, 68.6%; in the assay on SF-539 CNS, 76%; with UACC-257 melanoma it was 45.4%; in the assay with M14 melanoma, 65.2%. Further, the growth with HCT-15 colon was 56.5%.
For `C=CCOc1ccc2c(c1)CC[C@@H]1[C@@H]2CC[C@@]2(C)[C@H]1CC[C@]2(C)O`, the growth was 92.8% in the assay on NCI-H23 lung; 104% in the assay on NCI-H226 lung; 81.2% in the assay with NCI-H322M lung; 109% with HOP-62 NSCLC; 46.3% in the assay on NCI-H460 lung; 60.3% with NCI-H522 lung. Further, the growth with A549/ATCC NSCLC was 80.3%; in the assay with 786-0 renal, 93.8%; in the assay with COLO 205 colon it was 75.6%; with DU-145 prostate, 121%; with K-562 leukemia it was 4.02% (active); with MDA-MB-231 breast, 64.7%. The growth in the assay with RXF 393 renal was 106%; with SF-268 CNS, 85.7%; in the assay on SF-295 CNS, 94.8%; in the assay on SF-539 CNS, 76.5%; in the assay on UACC-257 melanoma, 53.9%; with M14 melanoma, 88.7%. The growth in the assay on HCT-15 colon was 65.2%.
